The results in this text go back to PubChem BioAssay (NCATS).

Values joined by “and” are separate entries in the source; they are usually repeats but may differ in a detail not shown here. Identical values can stand only once. Records with an inconclusive call do not appear. Active and inactive are the calls of the source. Calls come from the whole dose curve; as a rule, active = well fitted inhibition curve with a large enough effect; inconclusive = small, poorly fitted or top-dose-only effect; inactive = no such curve, though single readings can be large or run the other way.
% is set by controls: 0 for no effect and ±100 for the full control effect; potency is the fitted concentration of half-maximal effect.

This experiment is described as follows: Primary qHTS for inhibitors of nuclear receptor binding SET domain protein 2 (NSD2) in an RCH-ACV wild type WT cells (2C) (AID 1645877). Note: nearly all actives have a fitted effect of over 70% in size. The following applies: RCH-ACV (leukaemia line) NSD2 WT (2C) viability, CellTiter-Glo, 72 h; series mostly up to 44.9 µM; activity change, negative = cell killing: at the top concentration.
As to `Cc1ccccc1-n1c(Cn2nc(-c3cccc(O)c3)c3c(N)ncnc32)nc2cccc(C)c2c1=O`, the Potency was 0.728 µM (active).
`NC[C@H]1O[C@H](O[C@@H]2[C@@H](O)[C@@H](O[C@H]3O[C@H](CO)[C@@H](O)[C@H](N)[C@@H]3O)[C@H](N)C[C@@H]2N)[C@H](O)[C@@H](O)[C@H]1O`: the “activity change, negative = cell killing” value is 3.78% (inactive).
`O=C(O)Cc1cccc(OCCCN(Cc2cccc(C(F)(F)F)c2Cl)CC(c2ccccc2)c2ccccc2)c1`: the compound was classed as inactive.
`CC(C)CNc1ccnc(NCc2csc(-c3ccccc3)n2)n1`: the Potency is 8.33 µM (active).
On the same count and under the same terms, the figure for `CCC(=O)N1CCN(c2ccc(-n3c(=O)ccc4cnc5ccc(-c6cnc7ccccc7c6)cc5c43)cc2C(F)(F)F)CC1` is 13.3 nM (active) and 20.4 nM (active).
With `N#CC(c1ccc(Cl)cc1)c1c(Cl)cc(-n2ncc(=O)[nH]c2=O)cc1Cl` (configuration not stated), the “activity change, negative = cell killing” value is -23.6% (inactive).
In the case of `COc1ccnc(CS(=O)c2nc3ccc(OC(F)F)cc3[nH]2)c1OC` (configuration not stated), the Potency is 15 µM (active) and 18.6 µM (active).
Regarding `Cc1cccc(Nc2nc(N[C@@H]3CCCC[C@H]3N)ncc2C(N)=O)c1`, the Potency was 1.48 µM (active).
Consider `CCCCCCCCCCCCCC(=O)N[C@H](CO)[C@H](O)c1ccc([N+](=O)[O-])cc1`, for which the call was inactive.
With `CC1(COc2ccc3c(c2)ncn3-c2ccc3cccc(N4CCC(N)CC4)c3n2)COC1`, the Potency was 2.05 µM (active) and 1.86 µM (active).
Still for that read-out and setting: then `O=C(CC12CC3CC(CC(C3)C1)C2)Nc1cccc2nc(NCCNCCO)ccc12`, with 20.9 µM (active); and `CCN1CCC(n2cc(CNc3cc(Cl)c4ncc(C#N)c(Nc5ccc(F)c(Cl)c5)c4c3)nn2)CC1`, with 18.6 µM (active).
